# According to PubChem BioAssay (NCI):
# Several values for one entry are separate records, joined by “and”; a condition that tells them apart may be missing. Identical values can stand only once. The panel holds about 83,000 compounds, 20% with a hit somewhere; the sample as a whole holds those more often.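 Plates (96-well) were seeded with cells, treated with compound at one concentration, and incubated for 48 hours before percent growth was determined.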 Activity calls are given as the source filed them. Rule for the calls: active = growth percent below 10; inactive = the rest.
# Test system: UACC-62 melanoma
# Experiment: NCI-60 one-dose screen, 48 h (100 = growth as untreated, 0 = no growth, -100 = all killed)
# Conditions: 10 µM
row,SMILES,growth
1,Cc1c(-c2ccccc2)[nH]c2ccccc12,96.3% (inactive)
2,COc1ccc(C(C#N)=C2C=CC(=NO)C=C2)cc1,66.3% (inactive)
3,COc1ccc(N)c2c1C(=O)c1ccccc1C2=O,94.3% (inactive)
4,CC[C@@]1(OC(=O)CN(C)C)C(=O)OCc2c1cc1n(c2=O)Cc2cc3c(N)cccc3nc2-1,-77.8% (active)
5,Cc1cc(N=C2C=CC(=[N+](C)C)C=C2)c(N)cc1N,89.8% (inactive)
6,COc1cc(N)ccc1Nc1c2ccccc2nc2ccccc12,89.6% (inactive)
7,O=C1C=CC(=O)N1c1ccc(N2C(=O)C=CC2=O)cc1,96.5% (inactive)
8,Cc1cc(Cl)ccc1NC(=O)/C(Cl)=C1/Sc2ccccc2NC1=O,74% (inactive)
9,O=C(CNS(=O)(=O)Cc1ccccc1)NNc1ccccc1,14.9% (inactive)
10,Cc1cc(C)c(N2C(=O)CC(Sc3ccccc3N)C2=O)c(C)c1 (configuration not stated),60.8% (inactive)
11,O=C1c2ccccc2CCC1(Br)Br,32.1% (inactive)
12,O=C(NC(=S)Nc1ccccn1)c1ccccc1,93.1% (inactive)
13,ClCCn1c(CCl)nc2ccc(Cl)cc21,-79.6% (active)
14,N#C/C(=C/N1C(=O)/C(=C/c2ccc([N+](=O)[O-])cc2)SC1=S)c1nc2ccccc2s1,70.1% (inactive)
15,CN(C)CCNc1cccc2sc3ccc(O)cc3c(=O)c12,57.8% (inactive)
16,NCc1c(O)ccc2ccccc12,95.4% (inactive)
17,CN(CC(=O)O)c1ccc(/C=C/c2ccnc3ccccc23)cc1,72.3% (inactive)

# Same assay, conditions: 100 µM
row,SMILES,growth
1,Clc1c(Cl)c(Cl)c2c(nnn2C2CCCO2)c1Cl (configuration not stated),-55.3% (active) and -99.6% (active)
2,C=C(C)[C@@H]1CCc2c(O)c(O)c(=O)cc(C)c2C1,-52.3% (active) and -85% (active)
3,COc1cc2c(cc1C[N+](C)(C)CSc1ccccc1)-c1ccccc1CC2,-96.4% (active) and -92.3% (active)
4,O=C(CCc1ccccc1)ON1C(=S)C(c2ccccc2)(c2ccccc2)N=C1Sc1ccccc1,10.7% (inactive) and 0.462% (active)
5,N#CC(=S)Nc1cccc(Cl)c1,1.5% (active) and -86.8% (active)
